Measured values from the supplement of paper PMC11732987, “Enantioselective OTUD7B fragment discovery through chemoproteomics screening and high-throughput optimisation” (Communications Chemistry, 2025).

Experiments:
Assay in all cases: log2 ratio of Biotin-Ahx-Ub-VS probe labelling (fragment/DMSO); higher = less target engagement (more negative = stronger competition), active = hit call of the paper (q ≤ 0.05, log2 ratio ≤ -1)
Conditions in all cases: compound concentration: 200 uM; treatment time: 3 h
USP42 = target: T1, USP42 (UniProt Q9H9J4)
T1 sequence (whole entry): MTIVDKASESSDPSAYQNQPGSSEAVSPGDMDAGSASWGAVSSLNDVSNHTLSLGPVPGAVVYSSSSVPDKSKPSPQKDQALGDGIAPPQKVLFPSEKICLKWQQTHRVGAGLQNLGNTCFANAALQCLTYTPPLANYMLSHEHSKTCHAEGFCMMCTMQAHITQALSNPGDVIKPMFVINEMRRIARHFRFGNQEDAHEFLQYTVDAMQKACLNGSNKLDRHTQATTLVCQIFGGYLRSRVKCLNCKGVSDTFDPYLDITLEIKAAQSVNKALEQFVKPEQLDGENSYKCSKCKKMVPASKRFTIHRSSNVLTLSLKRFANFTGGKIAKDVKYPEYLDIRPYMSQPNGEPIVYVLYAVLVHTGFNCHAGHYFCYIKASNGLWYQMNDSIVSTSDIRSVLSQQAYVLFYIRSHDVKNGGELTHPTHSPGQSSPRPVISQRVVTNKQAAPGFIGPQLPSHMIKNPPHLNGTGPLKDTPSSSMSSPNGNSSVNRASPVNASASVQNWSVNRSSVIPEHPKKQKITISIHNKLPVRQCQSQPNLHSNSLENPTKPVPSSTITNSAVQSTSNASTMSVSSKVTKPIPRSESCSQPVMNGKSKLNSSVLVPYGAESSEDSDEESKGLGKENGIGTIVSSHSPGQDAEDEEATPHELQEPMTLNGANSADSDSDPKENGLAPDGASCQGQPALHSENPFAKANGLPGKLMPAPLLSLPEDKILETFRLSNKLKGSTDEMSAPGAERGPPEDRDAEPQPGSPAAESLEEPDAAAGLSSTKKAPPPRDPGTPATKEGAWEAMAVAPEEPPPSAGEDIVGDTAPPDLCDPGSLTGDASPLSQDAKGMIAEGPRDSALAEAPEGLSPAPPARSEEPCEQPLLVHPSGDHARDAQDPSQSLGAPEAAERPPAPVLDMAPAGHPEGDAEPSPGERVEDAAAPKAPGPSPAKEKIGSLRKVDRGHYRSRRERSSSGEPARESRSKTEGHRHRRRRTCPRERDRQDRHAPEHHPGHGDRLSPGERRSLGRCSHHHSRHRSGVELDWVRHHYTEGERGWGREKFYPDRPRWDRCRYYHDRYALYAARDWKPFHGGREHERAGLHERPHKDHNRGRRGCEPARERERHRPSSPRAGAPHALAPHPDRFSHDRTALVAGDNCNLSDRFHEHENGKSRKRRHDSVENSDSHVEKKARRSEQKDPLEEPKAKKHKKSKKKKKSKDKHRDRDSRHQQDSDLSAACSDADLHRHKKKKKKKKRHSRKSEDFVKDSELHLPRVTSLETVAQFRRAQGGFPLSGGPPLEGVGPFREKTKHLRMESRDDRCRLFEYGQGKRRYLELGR
Outline: (§1)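 HEK293T lysate (495 µg per sample, in Tris/CHAPS/IGEPAL buffer with protease inhibitors) was exposed in triplicate for 3 h to fragment at 200 µM or to vehicle, then to Biotin-Ahx-Ub-VS at 0.5 µM final for 1 h. Labelled DUBs were enriched on NeutrAvidin, digested with LysC and trypsin, and analysed by diaPASEF LC-MS/MS. Spectronaut label-free quantities were normalised to the global median, and values are average log2 ratios of fragment over vehicle from an unpaired t-test. Only proteins with ≥2 unique peptides were used.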

USP46 = USP46 (UniProt P62068)
Sequence of USP46 (P62068 whole entry): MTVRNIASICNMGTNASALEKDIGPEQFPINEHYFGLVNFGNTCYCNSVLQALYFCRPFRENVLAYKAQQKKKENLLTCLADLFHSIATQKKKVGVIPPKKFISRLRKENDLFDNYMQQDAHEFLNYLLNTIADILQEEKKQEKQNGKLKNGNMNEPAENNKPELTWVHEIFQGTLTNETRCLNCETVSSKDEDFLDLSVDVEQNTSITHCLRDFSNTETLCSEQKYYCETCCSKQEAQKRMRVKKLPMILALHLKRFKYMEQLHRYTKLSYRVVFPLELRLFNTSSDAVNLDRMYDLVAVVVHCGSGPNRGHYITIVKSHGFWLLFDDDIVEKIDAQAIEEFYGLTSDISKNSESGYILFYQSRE
Outline: as §1

USP47 = target: T2, USP47 (UniProt Q96K76)
T2 sequence (whole entry): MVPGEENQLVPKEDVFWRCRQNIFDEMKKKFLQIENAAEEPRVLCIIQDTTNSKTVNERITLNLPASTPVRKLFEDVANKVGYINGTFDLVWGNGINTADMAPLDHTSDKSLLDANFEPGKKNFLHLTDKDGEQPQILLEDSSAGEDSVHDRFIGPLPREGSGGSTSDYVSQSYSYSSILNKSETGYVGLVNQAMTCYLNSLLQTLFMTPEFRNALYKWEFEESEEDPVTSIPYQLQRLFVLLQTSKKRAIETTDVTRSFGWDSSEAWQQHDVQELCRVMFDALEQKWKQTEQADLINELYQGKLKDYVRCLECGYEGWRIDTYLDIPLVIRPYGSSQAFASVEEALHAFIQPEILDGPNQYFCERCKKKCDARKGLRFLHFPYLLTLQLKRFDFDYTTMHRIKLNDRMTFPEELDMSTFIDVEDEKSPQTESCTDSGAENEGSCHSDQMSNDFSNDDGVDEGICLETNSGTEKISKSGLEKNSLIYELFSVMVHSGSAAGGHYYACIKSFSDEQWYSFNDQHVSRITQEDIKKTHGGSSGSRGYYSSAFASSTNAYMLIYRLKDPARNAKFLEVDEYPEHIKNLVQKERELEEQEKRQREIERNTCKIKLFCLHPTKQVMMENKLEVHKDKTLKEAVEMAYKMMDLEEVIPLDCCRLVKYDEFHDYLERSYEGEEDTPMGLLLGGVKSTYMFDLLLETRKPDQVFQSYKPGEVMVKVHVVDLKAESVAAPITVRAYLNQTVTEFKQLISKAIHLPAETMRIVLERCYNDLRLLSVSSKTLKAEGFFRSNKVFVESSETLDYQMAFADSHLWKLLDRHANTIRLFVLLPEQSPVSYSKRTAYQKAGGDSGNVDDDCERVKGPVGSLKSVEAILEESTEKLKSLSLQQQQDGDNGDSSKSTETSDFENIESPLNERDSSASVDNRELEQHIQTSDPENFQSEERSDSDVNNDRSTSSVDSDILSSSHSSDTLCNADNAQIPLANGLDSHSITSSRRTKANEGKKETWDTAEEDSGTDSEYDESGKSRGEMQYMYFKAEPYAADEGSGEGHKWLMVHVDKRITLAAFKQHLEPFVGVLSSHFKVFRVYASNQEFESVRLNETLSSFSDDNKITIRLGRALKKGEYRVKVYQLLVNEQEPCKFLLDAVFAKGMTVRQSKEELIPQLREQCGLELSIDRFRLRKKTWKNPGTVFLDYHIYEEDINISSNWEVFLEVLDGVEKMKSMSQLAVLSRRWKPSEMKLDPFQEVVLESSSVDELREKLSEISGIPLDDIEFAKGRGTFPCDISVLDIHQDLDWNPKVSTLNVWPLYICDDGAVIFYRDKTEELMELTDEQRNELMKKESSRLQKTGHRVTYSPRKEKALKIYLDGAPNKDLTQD
Outline: as §1

USP48 = target: T3, USP48 (UniProt Q86UV5)
T3 sequence (whole entry): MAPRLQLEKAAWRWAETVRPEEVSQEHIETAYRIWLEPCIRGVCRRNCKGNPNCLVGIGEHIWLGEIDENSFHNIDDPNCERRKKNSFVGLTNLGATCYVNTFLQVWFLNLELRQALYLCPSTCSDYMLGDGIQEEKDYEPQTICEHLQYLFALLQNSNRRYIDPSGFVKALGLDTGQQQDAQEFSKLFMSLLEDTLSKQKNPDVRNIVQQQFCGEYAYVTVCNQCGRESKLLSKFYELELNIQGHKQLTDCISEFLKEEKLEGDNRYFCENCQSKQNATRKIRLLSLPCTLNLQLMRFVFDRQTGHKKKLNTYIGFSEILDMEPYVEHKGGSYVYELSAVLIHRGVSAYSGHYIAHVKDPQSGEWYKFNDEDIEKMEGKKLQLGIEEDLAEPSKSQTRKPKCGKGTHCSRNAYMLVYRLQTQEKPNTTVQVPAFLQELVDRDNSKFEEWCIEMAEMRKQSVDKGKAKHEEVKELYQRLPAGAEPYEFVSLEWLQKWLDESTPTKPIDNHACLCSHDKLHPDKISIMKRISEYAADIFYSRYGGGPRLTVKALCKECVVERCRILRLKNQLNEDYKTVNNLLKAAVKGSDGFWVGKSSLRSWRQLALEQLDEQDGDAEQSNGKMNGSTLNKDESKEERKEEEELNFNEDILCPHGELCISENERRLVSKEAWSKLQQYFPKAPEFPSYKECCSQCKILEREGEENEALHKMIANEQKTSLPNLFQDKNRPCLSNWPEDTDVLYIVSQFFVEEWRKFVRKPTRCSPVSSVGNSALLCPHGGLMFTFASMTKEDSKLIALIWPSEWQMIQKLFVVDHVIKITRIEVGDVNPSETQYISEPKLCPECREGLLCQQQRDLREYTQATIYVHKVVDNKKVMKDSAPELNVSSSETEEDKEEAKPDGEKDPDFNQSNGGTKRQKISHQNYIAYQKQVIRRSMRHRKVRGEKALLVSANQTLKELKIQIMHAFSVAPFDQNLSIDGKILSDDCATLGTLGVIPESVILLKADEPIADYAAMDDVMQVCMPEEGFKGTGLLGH
Outline: as §1

USP5 = target: T4, USP5 (UniProt P45974)
T4 sequence (whole entry): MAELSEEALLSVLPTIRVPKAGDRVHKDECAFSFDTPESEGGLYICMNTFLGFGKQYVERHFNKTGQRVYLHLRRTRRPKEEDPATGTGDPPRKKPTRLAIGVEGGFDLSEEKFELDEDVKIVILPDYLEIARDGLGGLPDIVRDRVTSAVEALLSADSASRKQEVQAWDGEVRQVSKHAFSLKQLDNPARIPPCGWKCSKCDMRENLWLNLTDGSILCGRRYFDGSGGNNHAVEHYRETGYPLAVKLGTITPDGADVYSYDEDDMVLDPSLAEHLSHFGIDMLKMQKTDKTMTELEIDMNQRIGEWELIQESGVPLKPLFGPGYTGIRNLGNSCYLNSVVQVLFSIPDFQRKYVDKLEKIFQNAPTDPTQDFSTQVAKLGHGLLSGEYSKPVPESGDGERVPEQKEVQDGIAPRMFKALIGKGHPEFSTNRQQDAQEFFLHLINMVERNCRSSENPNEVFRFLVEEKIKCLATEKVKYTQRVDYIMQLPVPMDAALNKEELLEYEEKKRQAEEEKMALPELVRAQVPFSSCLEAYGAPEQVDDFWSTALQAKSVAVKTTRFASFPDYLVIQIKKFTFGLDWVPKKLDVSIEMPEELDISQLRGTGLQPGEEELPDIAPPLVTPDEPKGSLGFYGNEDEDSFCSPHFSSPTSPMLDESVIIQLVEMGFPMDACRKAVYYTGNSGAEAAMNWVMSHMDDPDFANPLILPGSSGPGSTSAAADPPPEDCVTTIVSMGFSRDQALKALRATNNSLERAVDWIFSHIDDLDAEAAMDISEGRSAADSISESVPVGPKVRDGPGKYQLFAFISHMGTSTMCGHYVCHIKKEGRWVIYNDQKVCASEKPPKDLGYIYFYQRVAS
Outline: as §1

USP54 = USP54 (UniProt Q70EL1)
Sequence of USP54 (Q70EL1 whole entry): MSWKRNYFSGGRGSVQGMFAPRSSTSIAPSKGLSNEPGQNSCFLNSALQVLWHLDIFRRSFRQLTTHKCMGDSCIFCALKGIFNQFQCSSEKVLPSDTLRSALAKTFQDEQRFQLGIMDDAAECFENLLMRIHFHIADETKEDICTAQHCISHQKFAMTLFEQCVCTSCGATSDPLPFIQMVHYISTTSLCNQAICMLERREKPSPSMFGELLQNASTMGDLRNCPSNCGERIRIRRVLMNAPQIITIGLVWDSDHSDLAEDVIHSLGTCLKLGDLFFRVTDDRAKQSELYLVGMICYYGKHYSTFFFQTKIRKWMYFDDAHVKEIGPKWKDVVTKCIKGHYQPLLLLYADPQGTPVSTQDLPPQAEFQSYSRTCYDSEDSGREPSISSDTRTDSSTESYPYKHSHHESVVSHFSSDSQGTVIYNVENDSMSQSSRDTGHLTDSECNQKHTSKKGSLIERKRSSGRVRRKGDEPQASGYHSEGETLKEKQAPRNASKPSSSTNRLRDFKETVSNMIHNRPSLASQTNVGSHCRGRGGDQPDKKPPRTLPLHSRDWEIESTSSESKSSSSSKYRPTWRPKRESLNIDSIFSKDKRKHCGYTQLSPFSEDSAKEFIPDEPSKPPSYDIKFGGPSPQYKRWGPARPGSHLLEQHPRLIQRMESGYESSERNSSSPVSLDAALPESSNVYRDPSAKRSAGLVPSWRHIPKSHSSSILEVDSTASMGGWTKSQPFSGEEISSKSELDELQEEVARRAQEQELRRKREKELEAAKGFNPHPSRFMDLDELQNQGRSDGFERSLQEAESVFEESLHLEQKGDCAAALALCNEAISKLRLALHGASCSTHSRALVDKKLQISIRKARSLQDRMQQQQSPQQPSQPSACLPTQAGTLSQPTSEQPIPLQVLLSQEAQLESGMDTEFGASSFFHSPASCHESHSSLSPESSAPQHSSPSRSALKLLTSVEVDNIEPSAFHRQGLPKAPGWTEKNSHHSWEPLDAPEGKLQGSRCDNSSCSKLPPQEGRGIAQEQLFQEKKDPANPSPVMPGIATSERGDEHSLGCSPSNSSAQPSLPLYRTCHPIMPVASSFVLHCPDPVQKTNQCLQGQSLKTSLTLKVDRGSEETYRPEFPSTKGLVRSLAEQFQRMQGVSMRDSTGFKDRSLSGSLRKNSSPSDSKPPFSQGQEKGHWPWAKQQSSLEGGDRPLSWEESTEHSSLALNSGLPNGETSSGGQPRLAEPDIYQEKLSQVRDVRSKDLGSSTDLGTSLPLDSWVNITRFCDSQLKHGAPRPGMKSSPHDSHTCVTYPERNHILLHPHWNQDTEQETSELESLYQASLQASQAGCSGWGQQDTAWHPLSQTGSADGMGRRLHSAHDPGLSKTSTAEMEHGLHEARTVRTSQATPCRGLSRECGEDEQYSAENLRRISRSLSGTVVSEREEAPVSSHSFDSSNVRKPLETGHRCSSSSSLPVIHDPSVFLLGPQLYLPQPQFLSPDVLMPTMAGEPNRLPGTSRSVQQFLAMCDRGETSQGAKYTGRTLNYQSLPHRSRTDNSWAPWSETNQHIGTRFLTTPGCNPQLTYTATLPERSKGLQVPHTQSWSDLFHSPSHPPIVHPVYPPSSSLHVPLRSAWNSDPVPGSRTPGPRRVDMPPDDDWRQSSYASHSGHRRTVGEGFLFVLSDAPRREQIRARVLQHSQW
Outline: as §1

USP7 = USP7 (UniProt Q93009)
Outline: as §1

USP8 = target: T5, USP8 (UniProt P40818)
T5 sequence (whole entry): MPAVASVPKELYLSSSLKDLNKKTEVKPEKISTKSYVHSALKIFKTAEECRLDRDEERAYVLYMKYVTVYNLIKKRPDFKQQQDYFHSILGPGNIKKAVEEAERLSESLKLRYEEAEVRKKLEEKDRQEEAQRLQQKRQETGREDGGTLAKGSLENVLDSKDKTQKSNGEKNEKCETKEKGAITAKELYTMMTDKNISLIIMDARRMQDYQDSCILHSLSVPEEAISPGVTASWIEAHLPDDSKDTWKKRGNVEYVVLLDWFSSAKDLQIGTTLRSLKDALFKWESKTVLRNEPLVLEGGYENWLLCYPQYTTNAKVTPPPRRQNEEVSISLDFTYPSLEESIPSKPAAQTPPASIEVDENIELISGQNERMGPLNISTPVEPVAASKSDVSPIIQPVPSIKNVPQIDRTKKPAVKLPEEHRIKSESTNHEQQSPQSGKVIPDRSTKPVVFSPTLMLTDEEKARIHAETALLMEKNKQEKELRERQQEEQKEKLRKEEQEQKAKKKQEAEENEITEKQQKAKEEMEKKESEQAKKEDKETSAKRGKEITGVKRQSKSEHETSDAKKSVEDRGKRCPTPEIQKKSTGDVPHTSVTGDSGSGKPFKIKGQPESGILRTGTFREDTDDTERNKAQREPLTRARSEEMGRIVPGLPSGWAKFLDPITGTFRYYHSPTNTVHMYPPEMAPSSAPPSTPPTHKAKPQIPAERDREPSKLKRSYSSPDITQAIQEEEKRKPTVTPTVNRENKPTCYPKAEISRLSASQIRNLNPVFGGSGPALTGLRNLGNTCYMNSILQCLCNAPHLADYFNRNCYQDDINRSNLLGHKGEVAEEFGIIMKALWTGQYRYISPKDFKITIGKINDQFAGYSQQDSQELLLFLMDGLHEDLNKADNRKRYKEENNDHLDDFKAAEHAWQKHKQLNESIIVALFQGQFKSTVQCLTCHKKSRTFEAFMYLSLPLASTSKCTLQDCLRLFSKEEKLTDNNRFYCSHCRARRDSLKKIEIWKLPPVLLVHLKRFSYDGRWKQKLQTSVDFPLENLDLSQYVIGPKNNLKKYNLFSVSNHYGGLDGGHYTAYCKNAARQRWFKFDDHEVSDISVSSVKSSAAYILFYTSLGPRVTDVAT
Outline: as §1

USP9X = USP9X (UniProt Q93008)
Sequence of USP9X (Q93008 whole entry): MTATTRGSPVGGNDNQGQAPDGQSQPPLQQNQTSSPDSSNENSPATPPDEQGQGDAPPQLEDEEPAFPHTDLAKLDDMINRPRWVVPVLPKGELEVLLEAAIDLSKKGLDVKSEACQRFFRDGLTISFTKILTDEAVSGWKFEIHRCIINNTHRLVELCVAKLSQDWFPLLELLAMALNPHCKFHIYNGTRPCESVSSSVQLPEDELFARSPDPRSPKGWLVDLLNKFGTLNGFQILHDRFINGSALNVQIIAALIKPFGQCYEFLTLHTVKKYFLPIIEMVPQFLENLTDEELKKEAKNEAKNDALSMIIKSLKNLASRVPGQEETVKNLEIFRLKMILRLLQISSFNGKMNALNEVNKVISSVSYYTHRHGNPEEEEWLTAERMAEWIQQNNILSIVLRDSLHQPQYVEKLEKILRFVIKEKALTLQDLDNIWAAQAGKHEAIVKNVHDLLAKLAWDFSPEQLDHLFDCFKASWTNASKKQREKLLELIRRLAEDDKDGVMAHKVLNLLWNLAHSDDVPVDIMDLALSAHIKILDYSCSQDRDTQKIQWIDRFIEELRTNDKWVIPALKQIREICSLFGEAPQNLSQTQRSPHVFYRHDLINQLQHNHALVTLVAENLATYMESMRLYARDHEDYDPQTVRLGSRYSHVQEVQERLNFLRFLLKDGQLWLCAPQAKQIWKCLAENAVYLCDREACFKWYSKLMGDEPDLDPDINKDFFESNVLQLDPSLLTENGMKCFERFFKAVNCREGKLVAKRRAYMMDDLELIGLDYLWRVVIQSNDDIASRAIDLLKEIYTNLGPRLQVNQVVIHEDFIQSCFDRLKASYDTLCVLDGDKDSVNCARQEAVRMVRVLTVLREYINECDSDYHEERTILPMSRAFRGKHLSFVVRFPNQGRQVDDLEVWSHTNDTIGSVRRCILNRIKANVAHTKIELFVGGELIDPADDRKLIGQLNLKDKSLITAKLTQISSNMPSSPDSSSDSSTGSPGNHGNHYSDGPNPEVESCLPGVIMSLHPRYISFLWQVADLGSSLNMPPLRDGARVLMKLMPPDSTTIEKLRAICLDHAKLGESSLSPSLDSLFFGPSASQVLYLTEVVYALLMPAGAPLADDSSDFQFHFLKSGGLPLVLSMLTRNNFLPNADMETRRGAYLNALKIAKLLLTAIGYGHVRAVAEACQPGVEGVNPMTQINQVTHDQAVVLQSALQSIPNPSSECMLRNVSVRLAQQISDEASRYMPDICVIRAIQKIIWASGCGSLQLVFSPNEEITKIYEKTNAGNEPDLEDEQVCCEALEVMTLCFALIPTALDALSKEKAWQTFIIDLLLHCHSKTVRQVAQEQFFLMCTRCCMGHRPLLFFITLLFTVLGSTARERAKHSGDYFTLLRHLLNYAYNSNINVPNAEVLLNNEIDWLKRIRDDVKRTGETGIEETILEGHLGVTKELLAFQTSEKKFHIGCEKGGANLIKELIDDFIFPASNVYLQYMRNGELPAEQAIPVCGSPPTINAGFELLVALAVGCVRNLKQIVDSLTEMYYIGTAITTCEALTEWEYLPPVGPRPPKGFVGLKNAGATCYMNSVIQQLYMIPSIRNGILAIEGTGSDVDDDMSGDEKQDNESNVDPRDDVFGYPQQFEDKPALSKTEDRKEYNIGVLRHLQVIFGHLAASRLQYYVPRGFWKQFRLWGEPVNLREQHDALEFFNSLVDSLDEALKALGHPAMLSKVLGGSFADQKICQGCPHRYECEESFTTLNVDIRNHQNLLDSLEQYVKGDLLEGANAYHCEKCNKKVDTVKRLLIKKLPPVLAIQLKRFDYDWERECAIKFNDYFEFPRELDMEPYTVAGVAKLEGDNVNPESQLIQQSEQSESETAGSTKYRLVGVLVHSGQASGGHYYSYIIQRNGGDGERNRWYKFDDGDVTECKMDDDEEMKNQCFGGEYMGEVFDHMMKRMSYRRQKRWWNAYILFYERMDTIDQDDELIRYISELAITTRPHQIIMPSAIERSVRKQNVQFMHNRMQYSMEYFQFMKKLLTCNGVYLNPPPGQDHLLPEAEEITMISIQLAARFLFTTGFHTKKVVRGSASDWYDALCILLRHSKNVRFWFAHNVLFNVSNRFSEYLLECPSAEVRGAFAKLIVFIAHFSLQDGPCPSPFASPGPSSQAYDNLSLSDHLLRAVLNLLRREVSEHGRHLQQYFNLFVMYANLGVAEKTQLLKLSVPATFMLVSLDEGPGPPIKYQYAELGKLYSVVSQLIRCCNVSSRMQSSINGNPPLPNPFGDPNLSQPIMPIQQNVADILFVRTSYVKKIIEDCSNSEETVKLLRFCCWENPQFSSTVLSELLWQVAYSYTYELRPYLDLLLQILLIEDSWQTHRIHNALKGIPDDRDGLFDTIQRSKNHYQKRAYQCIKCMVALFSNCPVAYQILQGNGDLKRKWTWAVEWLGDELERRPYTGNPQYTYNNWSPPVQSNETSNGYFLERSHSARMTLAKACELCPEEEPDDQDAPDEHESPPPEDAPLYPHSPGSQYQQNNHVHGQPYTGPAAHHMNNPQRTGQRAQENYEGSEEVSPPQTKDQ
Outline: as §1

UniProt O00487 = target: UniProt O00487
Sequence of UniProt O00487 (O00487 whole entry): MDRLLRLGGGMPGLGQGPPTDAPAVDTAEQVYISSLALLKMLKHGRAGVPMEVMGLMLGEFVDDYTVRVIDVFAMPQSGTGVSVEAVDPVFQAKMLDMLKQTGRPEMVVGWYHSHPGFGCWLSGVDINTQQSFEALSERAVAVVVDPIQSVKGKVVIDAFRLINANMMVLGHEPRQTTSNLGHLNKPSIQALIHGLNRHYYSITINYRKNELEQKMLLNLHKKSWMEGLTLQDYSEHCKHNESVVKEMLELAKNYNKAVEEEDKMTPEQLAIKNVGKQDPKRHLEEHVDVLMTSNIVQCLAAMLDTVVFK
Outline: as §1

Measured: log2 ratio of Biotin-Ahx-Ub-VS probe labelling

O=C(CCl)Nc1ccc(N2CCCC2=O)cc1
inactive: USP42 -0.131 | USP46 0.132 | USP47 0.214 | USP48 -0.192 | USP5 -0.0866 | USP54 0.313 | USP7 -0.0242 | USP8 0.198 | USP9X 0.00968 | UniProt O00487 -0.0936
